Results: ChEMBL document CHEMBL3433997, “St. Jude Leishmania screening dataset” (2016)

target: Solute carrier family 2, facilitated glucose transporter member 1 (Homo sapiens) (UniProt P11166); assay: ST_JUDE_LEISH: Cytotoxicity at 2uM final concentration against transgenic Leishmania Mexicana promastigotes LmGLUT1 that are glucose transport deficient and complemented with the human glucose transporter GLUT1. Activity is measured by DNA content using SYBR green in vitro; type: functional
Sequence (P11166 whole entry): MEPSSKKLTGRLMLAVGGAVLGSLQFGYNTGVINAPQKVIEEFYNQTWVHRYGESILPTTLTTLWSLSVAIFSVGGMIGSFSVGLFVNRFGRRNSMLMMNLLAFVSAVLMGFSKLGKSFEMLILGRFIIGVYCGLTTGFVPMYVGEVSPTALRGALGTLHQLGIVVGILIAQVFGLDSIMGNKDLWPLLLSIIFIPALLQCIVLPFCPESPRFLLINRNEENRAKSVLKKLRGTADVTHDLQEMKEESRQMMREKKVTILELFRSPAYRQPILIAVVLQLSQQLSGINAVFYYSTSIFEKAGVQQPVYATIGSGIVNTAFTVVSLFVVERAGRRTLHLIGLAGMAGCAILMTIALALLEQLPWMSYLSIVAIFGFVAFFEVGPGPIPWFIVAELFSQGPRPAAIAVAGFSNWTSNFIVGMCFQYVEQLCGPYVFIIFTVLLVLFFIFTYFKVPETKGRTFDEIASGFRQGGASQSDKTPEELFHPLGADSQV

SMILES	inhibition
NC1CCCN(Cc2cccc(-c3cccc(-c4nc5ccccc5[nH]4)c3)c2)C1 (stereo not given)	8.27%
O=S(=O)(NCCN1CCCC1)c1ccc(-c2ccc(CNC3Cc4ccccc4C3)cc2)s1	5.8%
COc1ccc(Nc2ncc(C#N)c(Nc3ccccc3C(N)=O)n2)cc1N1CCN(C)CC1	15.8%
COc1ccc2nccc(NC(=O)OC3CCC(NCc4ccc5c(n4)NC(=O)CS5)CC3)c2c1 (stereo not given)	4.53%
CC(O)C1CCCCN1C(=O)c1cccc(-c2cccc(-c3nc4ccccc4[nH]3)c2)c1 (stereo not given)	0.78%
COc1cccc(Nc2c(C(N)=O)cnc3ccc(-c4ccccc4)cc23)c1	0.37%
O=C(/C=C/c1ccc(Cl)c(Cl)c1)NCCCCN1CCCN(C(=O)Nc2ccc(F)c(Cl)c2)CC1	3%
Cc1ccc(S(=O)(=O)N(CCCN2CCN(C)CC2)Cc2csc(-c3ccc(CNCc4ccccc4)cc3)n2)cc1	9.12%
CN(C)CCOc1cc(NC(=O)Nc2ccc(-c3ccccc3)cc2Cl)ccc1I	1.19%
N#Cc1cncc(-c2nc3c(N4CCC(Cc5ccccc5)CC4)cccc3n2CCNCc2ccccc2)c1	5.27%
Clc1ccc(-c2cnc3ccc(NCCc4cccnc4)nn23)cc1	1.24%
CCOCCCNc1nc2cc(OC)c(OC)cc2c2nc(-c3ccccc3)nn12	1.59%
Cc1nc(C)c(-c2ccc(Oc3cc(Cl)cc(Cl)c3)cc2)c(O)c1Cl	2.68%
O=C(Nc1ccccc1)N(Cc1cccc(-c2ccc(CNCCc3ccccc3)cc2)c1)C1CCN(Cc2ccccc2)CC1	0.46%
COc1ccc2ccc(F)c(CC(=O)N3CCOC(CNCc4cccc(-c5ccc(F)cc5)n4)C3)c2n1 (stereo not given)	-1.79%
N#Cc1ccc2c(c1)CN(C1CCC(NC(=O)c3cc(-c4ccc(Cl)cc4)cs3)CC1)CCC2 (stereo not given)	3.29%
c1ccc(-c2ccc(CNCCCNc3nc4ccccc4[nH]3)cc2)cc1	4.26%
COc1cc(C(=O)Nc2nc3ccccc3[nH]2)ccc1OCC(=O)Nc1cccc(C(F)(F)F)c1	2.59%
CN1CCCN(Cc2cccc(-c3ccc(NC(=O)c4cccc(Cl)c4)cc3)c2)CC1	71.1%
COc1cc(NC(=O)/C=C/c2cc(F)cc(F)c2F)cc(OCCN2CCN(CCN3CCOCC3)CC2)c1	3.46%

SMILES	inhibition
Cc1ccnc2nc(C(=O)Nc3cc(C(F)(F)F)ccc3N3CCCCC3)nn12	1.48%
O=C(Cn1c(CCc2cccc(F)c2F)cc(=O)c2ccccc21)N(CCN1CCCCC1)Cc1ccc(-c2ccc(C(F)(F)F)cc2)cc1	6.77%
Oc1ccc(Cl)cc1-c1cc(C(F)(F)F)nc(-c2ccccc2)n1	7.04%
c1cn(CCCNc2ncc(-c3ccsc3)c(-c3nccs3)n2)cn1	11%
COc1cc2nc(Nc3ccc(N4CCOCC4)cc3)nc(N)c2cc1OC	0.99%
CCc1c(CCNCCCCCCNCCc2ccc(Br)cc2)ccc(O)c1O	-0.07%
CS(=O)(=O)Cc1ccc(Nc2nccc(NC3CCN(c4nccc(C(F)(F)F)n4)CC3)n2)cc1	2.96%
CCN(CC)CCN(Cc1ccc(-c2ccc(C(F)(F)F)cc2)cc1)C(=O)Cn1cc(Cc2cnn(C)c2)c(=O)nc1/C=C/c1ccc(F)cc1	1.22%
CN1CCN(CCCNCc2ccccc2-c2cccc(CNCc3ccc4c(c3)OCO4)c2)CC1	-1.31%
COc1cc(C)nc2ccc(NC(=O)c3cc(C(F)(F)F)cc(C(F)(F)F)c3)cc12	16.3%
CC[C@H](C)CNC(=O)c1cccc(-c2ccc(CN3CCC(N4CCCC4)CC3)cc2)n1	2.3%
c1ccc2c(CNc3ccnc(NCc4cccc5ccccc45)n3)cccc2c1	9.83%
COCCOc1ccc(Nc2nccc(-c3c(-c4cccc(NC(=O)c5c(F)cccc5F)c4)nn4ccccc34)n2)cc1F	7.82%
Cc1cc(NCCc2ccccc2)nc(NC(=N)Nc2cccc(F)c2)n1	2.17%
Cc1cc(C=C2SC(=Nc3ccccc3)N(C3CCCC3)C2=O)c(C)n1-c1ccc(Cl)cc1	0.96%
CC(C)(C)CC(=O)Nc1ccc(Nc2cc(-c3ccncc3)cc3ncc(C(N)=O)cc23)cc1	-0.38%
CCOc1ccc2nc(N(CCCn3ccnc3)C(=O)C=Cc3cccs3)sc2c1	3.54%
O=C(Nc1cc(Cl)ccc1O)c1ccc(Oc2ccc(C(=O)Nc3cc(Cl)ccc3O)cc2)cc1	-1.36%
Cc1cccc(Nc2nccc(NCC(O)c3ccc(C(F)(F)F)cc3)n2)c1 (stereo not given)	10.6%
N#Cc1cc(C(=O)c2cc(Br)ccc2O)cn(-c2cc(Cl)cc(Cl)c2)c1=O	-3.11%

target: Hexose transporter 1 (Plasmodium falciparum) (UniProt O97467); assay: ST_JUDE_LEISH: Cytotoxicity at 2uM final concentration against transgenic Leishmania Mexicana promastigotes LmPfHT that are glucose transport deficient and complemented with the Plasmodium falciparum hexose transporter. Activity is measured by DNA content using SYBR green in vitro; type: functional

SMILES	inhibition
NC1CCCN(Cc2cccc(-c3cccc(-c4nc5ccccc5[nH]4)c3)c2)C1 (stereo not given)	6.48%
O=S(=O)(NCCN1CCCC1)c1ccc(-c2ccc(CNC3Cc4ccccc4C3)cc2)s1	12.6%
COc1ccc(Nc2ncc(C#N)c(Nc3ccccc3C(N)=O)n2)cc1N1CCN(C)CC1	18.1%
COc1ccc2nccc(NC(=O)OC3CCC(NCc4ccc5c(n4)NC(=O)CS5)CC3)c2c1 (stereo not given)	4.67%
CC(O)C1CCCCN1C(=O)c1cccc(-c2cccc(-c3nc4ccccc4[nH]3)c2)c1 (stereo not given)	0.15%
COc1cccc(Nc2c(C(N)=O)cnc3ccc(-c4ccccc4)cc23)c1	0.94%
O=C(/C=C/c1ccc(Cl)c(Cl)c1)NCCCCN1CCCN(C(=O)Nc2ccc(F)c(Cl)c2)CC1	1.91%
Cc1ccc(S(=O)(=O)N(CCCN2CCN(C)CC2)Cc2csc(-c3ccc(CNCc4ccccc4)cc3)n2)cc1	7.67%
CN(C)CCOc1cc(NC(=O)Nc2ccc(-c3ccccc3)cc2Cl)ccc1I	0.57%
N#Cc1cncc(-c2nc3c(N4CCC(Cc5ccccc5)CC4)cccc3n2CCNCc2ccccc2)c1	4.45%
Clc1ccc(-c2cnc3ccc(NCCc4cccnc4)nn23)cc1	-1.47%
CCOCCCNc1nc2cc(OC)c(OC)cc2c2nc(-c3ccccc3)nn12	2.14%
Cc1nc(C)c(-c2ccc(Oc3cc(Cl)cc(Cl)c3)cc2)c(O)c1Cl	3.03%
O=C(Nc1ccccc1)N(Cc1cccc(-c2ccc(CNCCc3ccccc3)cc2)c1)C1CCN(Cc2ccccc2)CC1	-0.56%
COc1ccc2ccc(F)c(CC(=O)N3CCOC(CNCc4cccc(-c5ccc(F)cc5)n4)C3)c2n1 (stereo not given)	0.05%
N#Cc1ccc2c(c1)CN(C1CCC(NC(=O)c3cc(-c4ccc(Cl)cc4)cs3)CC1)CCC2 (stereo not given)	0.21%
c1ccc(-c2ccc(CNCCCNc3nc4ccccc4[nH]3)cc2)cc1	9.56%
COc1cc(C(=O)Nc2nc3ccccc3[nH]2)ccc1OCC(=O)Nc1cccc(C(F)(F)F)c1	2.67%
CN1CCCN(Cc2cccc(-c3ccc(NC(=O)c4cccc(Cl)c4)cc3)c2)CC1	80%
COc1cc(NC(=O)/C=C/c2cc(F)cc(F)c2F)cc(OCCN2CCN(CCN3CCOCC3)CC2)c1	1.58%

SMILES	inhibition
Cc1ccnc2nc(C(=O)Nc3cc(C(F)(F)F)ccc3N3CCCCC3)nn12	2.09%
O=C(Cn1c(CCc2cccc(F)c2F)cc(=O)c2ccccc21)N(CCN1CCCCC1)Cc1ccc(-c2ccc(C(F)(F)F)cc2)cc1	5.08%
Oc1ccc(Cl)cc1-c1cc(C(F)(F)F)nc(-c2ccccc2)n1	5.96%
c1cn(CCCNc2ncc(-c3ccsc3)c(-c3nccs3)n2)cn1	10.1%
COc1cc2nc(Nc3ccc(N4CCOCC4)cc3)nc(N)c2cc1OC	2.3%
CCc1c(CCNCCCCCCNCCc2ccc(Br)cc2)ccc(O)c1O	0.74%
CS(=O)(=O)Cc1ccc(Nc2nccc(NC3CCN(c4nccc(C(F)(F)F)n4)CC3)n2)cc1	1.41%
CCN(CC)CCN(Cc1ccc(-c2ccc(C(F)(F)F)cc2)cc1)C(=O)Cn1cc(Cc2cnn(C)c2)c(=O)nc1/C=C/c1ccc(F)cc1	1.54%
CN1CCN(CCCNCc2ccccc2-c2cccc(CNCc3ccc4c(c3)OCO4)c2)CC1	-0.45%
COc1cc(C)nc2ccc(NC(=O)c3cc(C(F)(F)F)cc(C(F)(F)F)c3)cc12	12.8%
CC[C@H](C)CNC(=O)c1cccc(-c2ccc(CN3CCC(N4CCCC4)CC3)cc2)n1	0.54%
c1ccc2c(CNc3ccnc(NCc4cccc5ccccc45)n3)cccc2c1	5.69%
COCCOc1ccc(Nc2nccc(-c3c(-c4cccc(NC(=O)c5c(F)cccc5F)c4)nn4ccccc34)n2)cc1F	10.9%
Cc1cc(NCCc2ccccc2)nc(NC(=N)Nc2cccc(F)c2)n1	3.28%
Cc1cc(C=C2SC(=Nc3ccccc3)N(C3CCCC3)C2=O)c(C)n1-c1ccc(Cl)cc1	0.85%
CC(C)(C)CC(=O)Nc1ccc(Nc2cc(-c3ccncc3)cc3ncc(C(N)=O)cc23)cc1	1.53%
CCOc1ccc2nc(N(CCCn3ccnc3)C(=O)C=Cc3cccs3)sc2c1	2.73%
O=C(Nc1cc(Cl)ccc1O)c1ccc(Oc2ccc(C(=O)Nc3cc(Cl)ccc3O)cc2)cc1	-1.96%
Cc1cccc(Nc2nccc(NCC(O)c3ccc(C(F)(F)F)cc3)n2)c1 (stereo not given)	11.4%
N#Cc1cc(C(=O)c2cc(Br)ccc2O)cn(-c2cc(Cl)cc(Cl)c2)c1=O	0.39%
